The whole screen tested about 350,000 compounds, of which about 2,700 (0.77%) were called active. The sample as a whole holds a higher share of actives than the screen did. Unmarked numbers belong to inactive results.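 Rule for the calls: active = inhibition reaching at least a set limit at 20 µM in the primary screen (cut at about 59% in these data); inactive = the rest.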
tested on: glucose-6-phosphate dehydrogenase-6-phosphogluconolactonase (Plasmodium falciparum 3D7); assay: inhibition of malaria parasite G6PD (PfGluPho) – biochemical, fluorescence intensity, uHTS, primary screen (AID 504690); details: PfGluPho enzyme, NADPH resazurin-diaphorase fluorescence; at 20 µM; active compounds read high;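 note: 0% = DMSO wells with substrate and 100% = DMSO wells lacking glucose-6-phosphate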

SMILES | inhibition
Nc1ccc2nc3c(=O)[nH]c(=S)[nH]c3nc2c1 | 83.3% (active)
COc1ccccc1CN1CC(C(=O)NCCc2cn[nH]c2)CCC1=O (stereo not given) | -1.62%
O=C1CCC(C(=O)OCC(=O)Nc2ccc(OC(F)F)cc2)=NN1 | 3.76%
CCOC(=O)C1CCN(Cc2c(C(=O)N3CCOCC3)nc3c(C)cccn23)CC1 | -12.6%
O=Cc1cn(-c2ccccc2)nc1-c1ccccn1 | -1.58%
Cc1cc(C)c2[nH]c(=O)c(CN(Cc3ccccc3)C(=S)NCCCN(C)C)cc2c1 | -9.85%
CC1CCC2(CC1)NC(=O)N(CC(=O)c1ccc3c(c1)OCO3)C2=O (stereo not given) | 6.6%
CCc1nnc(NC(=O)CSc2nc3c(c(=O)n2-c2ccccc2OC)SCC3)s1 | 43%
COc1ccc(N2CCN(S(=O)(=O)c3cc(Br)cnc3N)CC2)cc1 | -12.2%
O=c1oc2ccccc2cc1-c1cn(-c2ccccc2)c(=S)[nH]1 | 64% (active)
O=C(Nc1ncccc1O)c1ccc(C(=O)c2ccccc2)cc1 | -5.63%
CN(C)c1cccc(C(=O)N2CCC(n3nccc3NC(=O)C3CCOC3)CC2)c1 (stereo not given) | 3.81%
COc1ccc2[nH]c(=O)c(CNc3ccc(C)c(C)c3)cc2c1 | 41%
Cc1cc(=O)n2[nH]c(-c3sccc3-n3c(C)ccc3C)cc2n1 | 10.7%
COc1cccc(NC(=O)COC(=O)/C=C/c2ccco2)c1 | 17.7%
CC1CCCCC1NC(=O)CCS(=O)(=O)c1ccc2c(c1)NC(=O)CO2 (stereo not given) | 4.88%
CCc1cccc(C)c1NC(=O)COC(=O)CNC(=O)c1cccs1 | 4.68%
COc1ccc(COC(=O)c2ccc(Cl)c(S(=O)(=O)N3CCOCC3)c2)cc1F | 20.9%
Cc1cc(C)c2c(c1)c(C)cc1nnc(SCC(=O)NCc3ccco3)n12 | 46.3%
CC(C)(C)NC(=O)NC(=O)COC(=O)C1c2ccccc2Oc2ccccc21 | -18.1%
N#Cc1ccccc1-n1c(N)c(C(=O)N2CCCC2)sc1=S | 60% (active)
CC(C)n1cnc2c(NCc3ccccc3)cc(OCC3CCN(C)CC3)cc21 | 65.4% (active)
COc1cc(C(=O)CCc2ccc3c(c2)OCO3)cc(OC)c1OC | 31.9%

SMILES | inhibition
O=C(NCc1cccnc1)c1ccc(CS(=O)(=O)c2ccc(Br)cc2)o1 | -4.96%
Cc1cc(N=Nc2ccc3ccccc3c2)ccc1O | 0.29%
O=C(NC1CCCC1)C(c1ccc(N2CCOCC2)cc1)N(C(=O)c1ccco1)c1ccccc1F (stereo not given) | 1.31%
CC1(OC(=O)C2CCCC2)C(=O)C=C2C=C(c3ccc(C#N)cc3)OC=C2C1=O (stereo not given) | 23%
COc1ccc(-n2c(C)cc(C(=O)CSc3nnc(-c4cccs4)o3)c2C)cc1 | 83.3% (active)
CC(=O)Nc1ccc(C=Cc2ccc([N+](=O)[O-])cc2)cc1 | 14.2%
N#Cc1c(N)sc2c1CCN(C(=O)OCc1ccccc1)C2 | 42.3%
CCc1cc(C(=O)c2ccc(OC)cc2)c(NC(=O)CN2CCN(C)CC2)s1 | -3.28%
COCc1cc(C)nc2sc3c(=O)n(-c4cccc5ccccc45)nnc3c12 | -2.51%
CN1c2ccc(C=O)c3c(C=O)ccc(c23)N(C)C1(C)C | 69.6% (active)
C/C=C/C=C/C(=O)OCC(=O)Nc1ccc(Cl)cc1 | 8.86%
O=C(N/N=C\c1cccc(Br)c1)c1ccccc1-n1cccc1 | 77.6% (active)
CCOC(=O)CSc1nnc(NC(=O)c2cccc(S(=O)(=O)N3CCCC3)c2)s1 | -21.8%
Cc1nc2ccc(NC(=O)c3cccc(S(=O)(=O)N4CCOCC4)c3)cc2s1 | 19.6%
O=C(COc1ccccc1)Nc1nonc1NC(=O)COc1ccccc1 | 71.2% (active)
Cc1ccc(NCc2n[nH]c(=S)n2-c2ccccc2)cc1Cl | 17.7%
CN(C)c1ccc(-c2nnc(-c3cccnc3)o2)cc1 | 3.13%
Cc1ccc(Cl)cc1NC(=O)CN1CCN(S(=O)(=O)N2CCOCC2)CC1 | -17%
O=C(N/N=C/c1ccccn1)C12CC3CC(CC(C3)C1)C2 | -7.42%
COc1ccc(NC(=O)c2sc(N3CCOCC3)nc2-c2ccccc2)c(OC)c1 | 7.35%
COc1ccccc1CNC(=O)COn1nnc2ccc(S(=O)(=O)N3CCOCC3)cc21 | -5.31%
Cc1ccc(NC(=O)Cn2c(C)csc2=O)cc1 | 3.32%
CCOC(=O)c1c(C)nn(-c2ncccc2NC(=O)CCC(=O)O)c1C | -27.7%

SMILES | inhibition
COc1cc(OC)c(C(=O)Nc2ccc(N(C)C)cc2)cc1OC | 70.5% (active)
CCc1ccccc1NC(=O)CN(C)C(=O)COc1ccc(C)nc1[N+](=O)[O-] | -20.3%
CC(C)(C)c1ccc(C(=O)N2CCN(CCNC(=O)C(=O)Nc3ccc(F)cc3)CC2)cc1 | 0.45%
COC(=O)c1sc(=S)n(-c2ccccc2)c1N | 65.1% (active)
COc1ccc2oc(=O)cc(CN3CCOCC3)c2c1 | -5.99%
CCOc1ccc(-n2c(N)c(C(=O)NCC3CCCO3)sc2=S)cc1 (stereo not given) | 67.6% (active)
O=C(Nc1ccc(-c2cscn2)cc1)C1CCCN(Cc2ccc(CO)o2)C1 (stereo not given) | -2.34%
O=C(NN=Cc1ccc2c(c1)CCC2)c1ccccc1O | -13.6%
Cn1c(-c2sccc2OCc2cccc(C(F)(F)F)c2)n[nH]c1=S | 65.3% (active)
CCN(C(=O)CSc1nnc(-c2ccc(OC(F)F)cc2)n1N)C1CCS(=O)(=O)C1 (stereo not given) | -3.99%
Cc1cc(Nc2ccc(Cl)cc2)nc(N2CCOCC2)n1 | 74.6% (active)
Cc1ccc(-n2nc(C)c(/C=N/NC(=O)c3cccs3)c2Cl)cc1 | 18.2%
COc1cc(C(F)(F)F)c(C(=O)N(C)c2ccc(Cl)cc2)cn1 | 5.85%
C[n+]1cccc(C(=O)O)c1 | -8.19%
O=C(Nc1ccc(S(=O)(=O)Nc2nccs2)cc1)c1cccc(S(=O)(=O)N2CCOCC2)c1 | -1.66%
CN(C)CCCNC(=S)N1CCN(c2nc(-c3ccccc3)cs2)CC1 | 7.81%
NC(=O)CSc1nnc(NC(=O)c2ccc(Br)o2)s1 | 21.1%
O=C(OCc1ccccc1)N1CCC2CC1c1ccc(-c3ccc4c(c3)OCO4)cc12 (stereo not given) | 2.75%
CCCCNS(=O)(=O)c1ccc(S(=O)(=O)n2cnc3ccccc32)cc1 | -0.9%
CC(NC(=S)Nc1ccc(S(N)(=O)=O)cc1)c1ccc2c(c1)OCO2 (stereo not given) | -1.17%
COC(=O)CCCC1=CC2=CC(=O)C(C)(OC(=O)c3cccs3)C(=O)C2=CN1CC(C)C (stereo not given) | 61.6% (active)
O=C1/C(=C\c2cccnc2)CN(Cc2ccccc2)C/C1=C\c1cccnc1 | 20.5%
Cc1ccccc1-c1cc(C(=O)NCc2cccs2)n(CC2CC(c3cccnc3)=NO2)n1 (stereo not given) | 1.18%

SMILES | inhibition
CC(C)NC(=O)/C(C#N)=C\c1ccc(N(C)C)c(Br)c1 | -1.04%
Cc1cc(C)n(Cc2cnc(N3CCOCC3)s2)n1 | 2.1%
COc1ccc(-c2nnc(-c3ccc4ccccc4c3)o2)cc1 | 15.1%
Cc1cccn2c(CN(C)C3CCCc4ccccc43)c(C(=O)N3CCOCC3)nc12 (stereo not given) | 62.9% (active)
COc1cc(CNC2CCCC2)c(Br)cc1OCc1ccccc1 | -14.8%
O=C(CC1Oc2ccccc2NC1=O)NCCCN1CCN(Cc2ccccc2)CC1 (stereo not given) | 17.8%
Cc1nc(=O)c(-c2ccccc2)c(C)n1-c1ccc(Br)cc1 | -0.2%
CC(=O)Nc1ccc(CC#N)cc1 | -8.66%
O=C(NCCN=C1NS(=O)(=O)c2ccccc21)c1ccc(S(=O)(=O)N2CCOCC2)cc1 | 4.66%
Brc1ccc(C2=CC(c3ccco3)n3ncnc3N2)cc1 (stereo not given) | 23.3%
COc1ccc(NC(=O)COC(=O)CNC(=O)C2CCCCC2)cc1 | -2.97%
N/C(=N\OS(=O)(=O)c1cccc([N+](=O)[O-])c1)c1ccncc1 | -9.59%
OCCN1CCN(C(=S)c2ccc(-c3ccccc3)cc2)CC1 | 66.4% (active)
CCc1c(C)sc(NC(=O)c2cccs2)c1C(N)=O | 71% (active)
CC1(C)NC(=O)N(CC(=O)N2CCN(S(=O)(=O)c3ccccc3F)CC2)C1=O | -13.8%
Nc1ccccc1SC(C[N+](=O)[O-])c1ccccc1 (stereo not given) | 79.5% (active)
CCN1CCN(CCNC(=O)c2ccc3c(c2)NC(=O)/C(=C\c2cccc(Cl)c2)S3)CC1 | 2.78%
CCC1(CC)NC(=O)N(CC(=O)OCC(=O)Nc2ccc(C(F)(F)F)cc2)C1=O | 3.64%
CC(=O)c1c(C)[nH]c(=S)c(C#N)c1-c1ccc(F)cc1 | 36.1%
Cc1ccc(S(=O)(=O)N2C[C@H]3C(=O)C[C@@H](c4cccc5ccccc45)N(S(=O)(=O)c4ccc(C)cc4)[C@H]3C[C@H]2c2ccc(Cl)cc2)cc1 | 7.92%
C[C@H]1CN([C@@H](C)CO)C(=O)c2cc(Br)cnc2O[C@H]1CN(C)S(=O)(=O)c1cccs1 | 9.15%
